# Source: PubChem BioAssay
# DRD3 antagonist: D3 dopamine receptor (human) antagonism; P35462; D3R cells, DiscoveRx beta-arrestin luminescence, antagonist mode; stronger effect = lower value; max response, negative = inhibition, %; hit rate 2.5% among 360,000; AID 652054; in the data active means max response below about -50%; inconclusive means no clear call, values can overlap the other calls
#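 Cells plated overnight at 1500 cells/well, then exposed to library compounds with dopamine controls for 90 minutes at 37 degrees C. DiscoveRx reagent added for 30–60 minutes at room temperature; luminescence read, quantitative HTS format.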
# TRPML1 blocker: inhibitors of human TRPML1 channel; Q9GZU1; TRPML1-inducible cells, Ca2+ dye fluorescence, FDSS; stronger effect = lower value; inhibition of EC80 agonist-evoked calcium signal; activity change, negative = inhibition, % (test concentration not listed); hit rate 0.02% among 390,000; in the data active means activity change below about -50%; inconclusive means between about -30% and that limit;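 further: stimulus is agonist 54-4 at its EC80 concentration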
# Target sequence (Q9GZU1 whole entry, looked up): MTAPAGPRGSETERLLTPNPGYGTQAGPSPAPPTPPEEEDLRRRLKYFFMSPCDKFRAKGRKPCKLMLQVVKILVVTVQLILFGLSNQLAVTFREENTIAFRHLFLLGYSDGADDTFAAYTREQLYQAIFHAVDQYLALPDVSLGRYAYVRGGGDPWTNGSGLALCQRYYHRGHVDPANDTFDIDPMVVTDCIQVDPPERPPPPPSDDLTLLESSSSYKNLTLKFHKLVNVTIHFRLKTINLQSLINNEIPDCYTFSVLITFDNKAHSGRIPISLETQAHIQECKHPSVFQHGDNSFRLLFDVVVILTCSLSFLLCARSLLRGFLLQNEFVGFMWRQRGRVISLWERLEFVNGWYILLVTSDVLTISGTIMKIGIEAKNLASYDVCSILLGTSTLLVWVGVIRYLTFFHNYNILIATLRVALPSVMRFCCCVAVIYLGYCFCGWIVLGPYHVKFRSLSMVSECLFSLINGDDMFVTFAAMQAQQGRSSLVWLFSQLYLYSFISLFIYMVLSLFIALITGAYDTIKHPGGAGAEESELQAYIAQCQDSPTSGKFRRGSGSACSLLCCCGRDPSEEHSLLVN
#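 TRPML1-DL cells, Tet-induced overnight (~16 h, 37 °C) at 1,500 cells/well, were loaded with Ca8 no-wash dye plus quencher for 45-90 min at room temperature. Compounds were pinned during FDSS kinetic reading; agonist 54-4 at EC80 (4 uM final) then added.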
# DRD3 agonist: activates the human D3 dopamine receptor | P35462 | D3R DiscoveRx beta-arrestin cells, luminescence, 90 min | max activation, % | hit rate 0.58% among 410,000 | AID 652048; in the data active means max activation above about 30%
#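 Cells at 1500/well, incubated overnight, then treated with pinned compounds (dopamine as control) for 90 min at 37 degrees C. DiscoveRx reagent added for 30 - 60 minutes at room temperature; luminescence read.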
# TRPML1 ag: human mucolipin-1 channel agonism. activation, % (test concentration not listed). Q9GZU1. hit rate 0.12% among 410,000. TRPML1-expressing cells, Ca2+ dye fluorescence, FDSS; in the data active means activation above about 50%; inconclusive means mostly about 30% to 49%
#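 Tet-induced TRPML1-DL cells, 1,500 per well, cultured overnight, were loaded with a no-wash Ca2+ dye for 45–90 min. Calcium fluorescence was recorded on the FDSS for 110 s after compound addition, before the EC80 agonist (4 uM 54-4) was added.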
# A number is an active result; . = inactive; ? = inconclusive; / = no result given; ! = not active in a repeat. Only some compounds are listed: those with a hit (about 2.9% of all), similar ones and a draw of the others.
SMILES,DRD3 antagonist,TRPML1 blocker,DRD3 agonist,TRPML1 ag
CSc1ccc2c(c1)C(N1CCN(C)CC1)Cc1ccc(F)cc1S2 (configuration not stated),-95.3,.,.,.
COc1ccccc1N1CCN(CCCNC(=O)Nc2ccccc2)CC1,.,.,.,.
N#CCc1c(C#N)c(N)nc(N2CCN(Cc3ccc4c(c3)OCO4)CC2)c1C#N,?,.,.,.
COc1ccccc1-c1cc(C(F)(F)F)nc(S(=O)(=O)CCCC(=O)NCc2ccc(F)cc2)n1,-67,.,.,.
O=C(NCc1ccccc1Cl)C1CCCN(C(=O)c2cnn(-c3ccc(F)cc3)c2-n2cccc2)C1 (configuration not stated),/,.,.,.
Cc1cc(O)c2c(c1)O[C@@]1(C)CC[C@H]3C(C)(C)CCCC34CO[C@@H]2[C@H]41 (some centres not stated),/,/,.,/
CCCC(=O)NC(c1ccc(C)cc1)c1ccc2cccnc2c1O (configuration not stated),.,.,31,.
O=c1nc(/C=C/c2cc([N+](=O)[O-])ccc2Cl)cc(C(F)(F)F)[nH]1,-69.1,.,.,.
CCCCOC(=O)c1ccc(NC(=O)/C(C#N)=C/c2ccc(-c3ccccc3)o2)cc1,/,.,.,.
CCCCC(=O)N(C)c1c(C)nc2ccc(C(=O)N(C)CCN(C)C)cn12,.,/,.,.
CN1CCN(S(=O)(=O)c2cccc(C(=O)Nc3nc(-c4ccccc4)cs3)c2)CC1,?,.,.,.
COc1cc2c(-c3ccccc3Cl)nc3c(c(C)nn3-c3ccccc3)c2cc1OC,/,.,59,.
CC(OCC(O)CNCC1COc2ccccc2O1)c1ccc(Cl)cc1 (configuration not stated),-68,.,.,.
CCc1ccc(-n2c(=O)c3sc4ccccc4c3n(Cc3cccc(F)c3)c2=O)cc1,/,.,.,.
COc1cccc(C(c2nnnn2Cc2ccccc2)N2CCN(C3CCCC3)CC2)c1OC (configuration not stated),.,.,.,.
COC(=O)c1ccc2nc(C)cc(Nc3cccc(Cl)c3C)c2c1,/,.,.,.
O=C1NC2CCCCN2C12CCN(CCCN1c3ccccc3CCc3ccc(Cl)cc31)CC2 (configuration not stated),/,/,.,/
CCC(=O)OCC(=O)[C@@]1(OC(=O)CC)[C@H](C)C[C@H]2[C@@H]3CCC4=CC(=O)C=C[C@]4(C)[C@@]3(F)[C@@H](O)C[C@@]21C,/,/,.,/
CCOC(=O)N1CCN(C(=O)c2ccc(Cn3c(=S)[nH]c4cc5c(cc4c3=O)OCO5)cc2)CC1,.,.,85.4,.
O=C(CN1C(=O)CSc2ccc(S(=O)(=O)N3CCOCC3)cc21)NCCCN1CCc2ccccc2C1,-62,.,.,.
CCOc1ccc(NC(=O)c2nc(S(=O)(=O)Cc3ccc(F)cc3)ncc2Cl)cc1,/,/,/,.
O=C(NCc1ccccc1CN1CCCC1)c1cccc(S(=O)(=O)N2CCCC2)c1,.,.,.,.
COc1cccc(CC2(CO)CCCN(Cc3ccccc3Cl)C2)c1 (configuration not stated),.,.,.,.
CC(C)N(Cc1ccccc1)C(=O)C1CCCN(c2ncnc3onc(-c4ccc(F)cc4)c23)C1 (configuration not stated),/,.,.,.
O=C(CN1CCCCC1)Nc1ccc(F)c(Cl)c1,-58.3,.,.,.
SMILES,DRD3 antagonist,TRPML1 blocker,DRD3 agonist,TRPML1 ag
Cc1ccc(C(=O)NC(=S)Nc2cccc(NC(=O)c3ccccc3Cl)c2)cc1[N+](=O)[O-],?,.,.,.
CCN1CCc2nc(N)sc2C1,.,.,40,.
C(=N\N1CCN(Cc2ccccc2)CC1)/c1cccs1,-73,.,.,.
CCOC(=O)C1CCCN(Cc2ccc(OC)c(OCc3ccccc3)c2)C1 (configuration not stated),-83.8,.,.,.
CN(C)CCN(Cc1ccccc1)C(=O)c1[nH]c(C(F)(F)F)nc1-c1ccccc1,.,/,38.6,.
COC(=O)[C@@H]1[C@H]2SC(C)(C)[C@H](C(=O)OC)N2C(=O)N1Cc1cc2ccccc2n1S(=O)(=O)c1ccccc1,/,/,/,.
CC1CC(C)CN(CCOCCSc2ccccc2)C1 (configuration not stated),-73.3,.,.,.
CC(Nc1ccc(Cl)cc1)c1cc(Cl)ccc1O (configuration not stated),-55,.,.,.
CCN(CC)CCOc1ccc(Br)cc1,-119.1,.,.,.
COc1cc(OC)nc(Nc2nc(C(N)COCc3ccccc3)cs2)n1 (configuration not stated),-74.0,/,.,.
Cc1ccc(NC(=S)C2=C(O)c3ccccc3N(C)S2(=O)=O)cc1,-72.7,.,.,.
CCOc1ccc2c(c1)-c1c(ssc1=S)C(C)(C)N2C,-52,.,.,.
O=C(C[n+]1ccncc1)c1cccc2ccccc12,/,/,/,.
CCN1C(=NCCc2ccc(Br)cc2)N[C@@H](c2ccccc2)[C@H](C(=O)OC)[C@H]1C,-88,.,.,.
COc1ccc(CCN(C)C/C=C/c2ccccc2[N+](=O)[O-])cc1OC,-60,.,.,.
FC(F)(F)Oc1ccccc1C(c1nnnn1Cc1ccccc1)N1CCN(C/C=C/c2ccccc2)CC1 (configuration not stated),-65.6,/,.,.
Cc1ccc2c(c1)/C(=N/OS(=O)(=O)c1ccccc1)CCS2,.,.,.,.
CCCc1nnc(NC(=O)CCC(=O)N2CCN(CCOc3ccc(C)cc3)CC2)s1,.,.,70,.
Cc1ccc(S(=O)(=O)N2CCN(c3nc(-c4ncccn4)nc4ccccc34)CC2)cc1,/,/,/,.
COC(=O)c1ccc(Cl)cc1NC(=O)N1CC=C(c2c[nH]c3ccccc23)CC1,/,.,.,.
CC(Nc1ccc(Br)cn1)c1cc(Cl)ccc1O (configuration not stated),.,.,.,.
Cc1nn2c(NCCN3CCOCC3)c3c(nc2c1-c1ccccc1)CCCC3,.,.,.,.
Cc1ccccc1NC(=O)/C(C#N)=C/c1ccc(-c2ccc(Cl)c(C(=O)O)c2)o1,-66,.,.,.
COc1ccc(S(=O)Cc2ccc(C(=O)N3CCN(c4cccc(C)c4C)CC3)o2)cc1 (configuration not stated),.,.,45.0!,.
O=C(Nc1ccccc1F)c1ccc(C(=O)c2ccccc2)cc1,-73,.,.,.
SMILES,DRD3 antagonist,TRPML1 blocker,DRD3 agonist,TRPML1 ag
COc1cc2c(cc1NC(=O)CSc1nc3ccccc3[nH]1)oc1ccccc12,-74.7,.,.,.
CC1CC(C)CN(CCOCCSc2ccc(Cl)cc2)C1 (configuration not stated),-80.5,.,.,.
COc1cc(/C=N/Nc2nc3c(c(=O)n(C)c(=O)n3C)n2Cc2ccccc2)ccc1OC(=O)c1ccco1,.,.,65.6,.
CCCN1C2CCCC1CC(NC(=S)NCCCOCC)C2 (configuration not stated),.,.,.,.
Cc1ccc(S(=O)(=O)N2C(=O)CCC2C(=O)Nc2ccc3c(c2)OCCO3)cc1 (configuration not stated),-65,.,.,.
O=C(CCC(=O)N1CCOc2ccc(Cl)cc21)NCCCN1CCN(c2ccccc2F)CC1,-95.5,.,.,.
O=C(NC1CCCCCC1)c1ccc2c(c1)sc1nc(-c3ccc(F)cc3)cn12,/,.,.,.
CS(=O)(=O)c1ccc(NC(=O)COc2ccccc2C(=O)Nc2ccccc2)cc1,/,/,/,.
CN1CCN(C(CNC(=O)C(=O)Nc2ccc3c(c2)OCCO3)c2ccc(F)cc2)CC1 (configuration not stated),.,.,108,.
COc1ccc(Cl)cc1-c1n[nH]c(=S)n1C1CCCCC1,-60,.,.,.
